Assay results reported in PubChem BioAssay (NCI).
The panel holds about 83,000 compounds, 20% with a hit somewhere; the sample as a whole holds those more often.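 Testing used 96-well plates and a 48-hour single-concentration exposure. Example: -40 means 40% of the starting cells died.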 Unmarked numbers belong to inactive results. The source made the active and inactive calls. Rule for the calls: active = growth percent below 10; inactive = the rest.

Tested on: OVCAR-4 ovarian
Assay: NCI-60 one-dose screen, 48 h (100 = growth as untreated, 0 = no growth, -100 = all killed)
Conditions: 10 µM

SMILES | growth
O=C(NO)c1ccc(-c2nc3ccc4[nH]ncc4c3c3c2CCCC3)cc1 | -4.75% (active)
O=C(CNc1nc(-c2ccccc2)cs1)Nc1ccc(Cl)cc1 | -33.8% (active)
COc1cc2c3c(n(CCCN4CCOCC4)c(=O)c2cc1OC)-c1nc2c(cc1C3=O)OCO2 | 6.71% (active)
Cc1ccc(/C=C/C(=O)c2ccc(NC(=O)CSc3nnc(-c4c[nH]c5ccccc45)n3-c3ccccc3)cc2)c(C)c1 | 13.1%
O=C(CN1CCN(c2ncnc3c2cnn3-c2ccccc2)CC1)Nc1nncs1 | 13.6%
CC(=O)Oc1ccccc1C(=O)Oc1ccc(C(=O)/C=C/c2ccncc2)cc1 | 59.9%
O=C(NC(=S)N1CCN(c2ncnc3c2cnn3-c2ccccc2)CC1)c1ccc(Cl)cc1 | 16.5%
C/C(=N\N=C\c1ccc(N(C)C)cc1)c1ccc2c(c1)Nc1ccccc1S2 | 17.4%
COC(=O)C[C@](O)(CCCC(C)(C)O)C(=O)O[C@H]1C(OC)=C[C@@]23CCC(=O)N2CCc2cc4c(cc2[C@@H]13)OCO4 | 90.1%
CN1CCN(Cc2ccc(NC(=O)c3cncc(C#Cc4cnc5ccc(N[C@H]6CCOC6)nn45)c3)cc2C(F)(F)F)CC1 | -65.3% (active)
CCOc1ccc(/C=N/NC(=O)Cn2nc(Cc3ccc([N+](=O)[O-])cc3)c3onc(C)c3c2=O)cc1 | -34.8% (active)
CN1CCN(c2ccc(C(=O)/C=C/c3ccc(OC(F)F)cc3)cc2)CC1 | 59%
COc1ccc(C2N(c3ccc(Br)cc3)N=C(C(C)=O)N2[C@H]2[C@H](OC(C)=O)O[C@H](COC(C)=O)[C@@H](OC(C)=O)[C@@H]2OC(C)=O)cc1 (some centres undefined) | 71.6%
CCOC(=O)C1=C(N)N(c2ccccc2)C2=C(C(=O)CC(C)(C)C2)C1c1ccc(Cl)cc1 (centres undefined) | 29.3%
CCCn1c(=O)c2[nH]c(-c3ccc(OCc4nc5ccc(F)cc5[nH]4)cc3)nc2n(CCC)c1=O | -2.86% (active)
Cc1ccc(/C(CSc2nnc(-c3c[nH]c4ccccc34)n2-c2ccccc2)=N/O)cc1 | -87.2% (active)
CN1CCN(c2ccc(C(=O)/C=C/c3cc(C(F)(F)F)ccc3Cl)cc2)CC1 | -36.5% (active)
COc1ccc(C(=O)Nc2sc3c(c2C#N)CCC(=O)C3)cc1C(F)(F)F | 21.7%
Cc1ccc(/C=C/C(=O)c2ccc(NC(=O)CSc3nnc(-c4c[nH]c5ccccc45)n3-c3ccccc3)cc2)cc1 | 85.2%

SMILES | growth
COc1ccc(Nc2nc(N)n(Cc3cccc(Br)c3)n2)cc1 | 7.22% (active)
O=C1CCC(N2Cc3cc(NC(=O)COc4ccccc4)ccc3C2=O)C(=O)N1 (centres undefined) | 72.2%
O=C(/C=C/Nc1ccccc1)c1ccc2c(c1)Nc1ccccc1S2 | 49.2%
COc1cc2c(c(OC)c1OC)C(=O)CC(c1cccc(NC(=O)c3cccc(N)c3)c1)O2 (centres undefined) | 64.1%
Cc1noc2c(Cc3ccc([N+](=O)[O-])cc3)nn(CC(=O)N/N=C/c3ccc(Br)cc3)c(=O)c12 | 17.9%
COc1ccc(-c2nc(Nc3ccccc3S(N)(=O)=O)c3ccccc3n2)cc1 | 32.7%
COc1cc(/C=C/C(=O)c2ccc(NC(=O)CSc3nnc(-c4c[nH]c5ccccc45)n3-c3ccccc3)cc2)cc(OC)c1OC | 93%
O=C(CSc1nnc(-c2ccc3nc(-c4ccc(Cl)cc4)[nH]c3c2)o1)Nc1ccc(Br)cc1 | 16.4%
Cc1ccn2c(C(=O)c3ccccc3)cc(-c3cc(-c4ccc(N(C)C)cc4)c(C#N)c(N)n3)c2c1 | 45.5%
O=C1c2ccccc2C(=O)c2c1c(C(=O)c1ccc(Cl)cc1)n1c2ccc2c3ccccc3ccc21 | 107%
Cn1c(O)c(N=Nc2nc(-c3cc4ccccc4oc3=O)cs2)c2cc(Br)ccc21 | 80.9%
Cn1cc(-c2cc(N)n3nc(-c4c[nH]c5ccc(Br)cc45)cc3n2)c2cccnc21 | -42.2% (active)
COc1ccc2c3nc4cc(C)c(C)cc4nc3n(CCN(C)C)c2c1 | -26.1% (active)
O=C(CSc1nnc(-c2c[nH]c3ccccc23)n1-c1ccccc1)c1ccc(Br)cc1 | 46.2%
OCc1[nH]nc2cc(Nc3ncc4ccc(Br)c(OC5CCC(O)CC5)c4n3)ccc12 (centres undefined) | 4.77% (active)
Cc1cc(C)nc(NS(=O)(=O)c2ccc(N/C(N)=N/c3nccc(-c4ccccc4)n3)cc2)n1 | 67.3%
N#Cc1c(NC(=O)c2ccc(C(O)(C(F)(F)F)C(F)(F)F)cc2)sc2c1CCC(=O)C2 | -29.6% (active)
N#Cc1ccc(-c2nn(-c3ccc(C(=O)O)cc3)cc2CNc2cc(Cl)cc(C(F)(F)F)c2)cc1 | 27.8%

Tested on: SK-OV-3 ovarian
Assay: as above
Conditions: 10 µM

SMILES | growth
O=C(NO)c1ccc(-c2nc3ccc4[nH]ncc4c3c3c2CCCC3)cc1 | 21.1%
O=C(CNc1nc(-c2ccccc2)cs1)Nc1ccc(Cl)cc1 | -82.9% (active)
COc1cc2c3c(n(CCCN4CCOCC4)c(=O)c2cc1OC)-c1nc2c(cc1C3=O)OCO2 | -4.15% (active)
Cc1ccc(/C=C/C(=O)c2ccc(NC(=O)CSc3nnc(-c4c[nH]c5ccccc45)n3-c3ccccc3)cc2)c(C)c1 | 106%
O=C(CN1CCN(c2ncnc3c2cnn3-c2ccccc2)CC1)Nc1nncs1 | 28.1%
CC(=O)Oc1ccccc1C(=O)Oc1ccc(C(=O)/C=C/c2ccncc2)cc1 | 96.7%
O=C(NC(=S)N1CCN(c2ncnc3c2cnn3-c2ccccc2)CC1)c1ccc(Cl)cc1 | 41.8%
C/C(=N\N=C\c1ccc(N(C)C)cc1)c1ccc2c(c1)Nc1ccccc1S2 | 87.8%
COC(=O)C[C@](O)(CCCC(C)(C)O)C(=O)O[C@H]1C(OC)=C[C@@]23CCC(=O)N2CCc2cc4c(cc2[C@@H]13)OCO4 | 103%
CN1CCN(Cc2ccc(NC(=O)c3cncc(C#Cc4cnc5ccc(N[C@H]6CCOC6)nn45)c3)cc2C(F)(F)F)CC1 | -63.8% (active)
CCOc1ccc(/C=N/NC(=O)Cn2nc(Cc3ccc([N+](=O)[O-])cc3)c3onc(C)c3c2=O)cc1 | 91.3%
CN1CCN(c2ccc(C(=O)/C=C/c3ccc(OC(F)F)cc3)cc2)CC1 | 76%
COc1ccc(C2N(c3ccc(Br)cc3)N=C(C(C)=O)N2[C@H]2[C@H](OC(C)=O)O[C@H](COC(C)=O)[C@@H](OC(C)=O)[C@@H]2OC(C)=O)cc1 (some centres undefined) | 61.4%
CCOC(=O)C1=C(N)N(c2ccccc2)C2=C(C(=O)CC(C)(C)C2)C1c1ccc(Cl)cc1 (centres undefined) | 43.7%
CCCn1c(=O)c2[nH]c(-c3ccc(OCc4nc5ccc(F)cc5[nH]4)cc3)nc2n(CCC)c1=O | -41.3% (active)
Cc1ccc(/C(CSc2nnc(-c3c[nH]c4ccccc34)n2-c2ccccc2)=N/O)cc1 | 11.5%
CN1CCN(c2ccc(C(=O)/C=C/c3cc(C(F)(F)F)ccc3Cl)cc2)CC1 | 6.75% (active)
COc1ccc(C(=O)Nc2sc3c(c2C#N)CCC(=O)C3)cc1C(F)(F)F | -3.75% (active)
Cc1ccc(/C=C/C(=O)c2ccc(NC(=O)CSc3nnc(-c4c[nH]c5ccccc45)n3-c3ccccc3)cc2)cc1 | 106%

SMILES | growth
COc1ccc(Nc2nc(N)n(Cc3cccc(Br)c3)n2)cc1 | 22.8%
O=C1CCC(N2Cc3cc(NC(=O)COc4ccccc4)ccc3C2=O)C(=O)N1 (centres undefined) | 99.2%
O=C(/C=C/Nc1ccccc1)c1ccc2c(c1)Nc1ccccc1S2 | 86.3%
COc1cc2c(c(OC)c1OC)C(=O)CC(c1cccc(NC(=O)c3cccc(N)c3)c1)O2 (centres undefined) | 107%
Cc1noc2c(Cc3ccc([N+](=O)[O-])cc3)nn(CC(=O)N/N=C/c3ccc(Br)cc3)c(=O)c12 | 86.2%
COc1ccc(-c2nc(Nc3ccccc3S(N)(=O)=O)c3ccccc3n2)cc1 | 95.3%
COc1cc(/C=C/C(=O)c2ccc(NC(=O)CSc3nnc(-c4c[nH]c5ccccc45)n3-c3ccccc3)cc2)cc(OC)c1OC | 121%
O=C(CSc1nnc(-c2ccc3nc(-c4ccc(Cl)cc4)[nH]c3c2)o1)Nc1ccc(Br)cc1 | 60.2%
Cc1ccn2c(C(=O)c3ccccc3)cc(-c3cc(-c4ccc(N(C)C)cc4)c(C#N)c(N)n3)c2c1 | 65.2%
O=C1c2ccccc2C(=O)c2c1c(C(=O)c1ccc(Cl)cc1)n1c2ccc2c3ccccc3ccc21 | 95%
Cn1c(O)c(N=Nc2nc(-c3cc4ccccc4oc3=O)cs2)c2cc(Br)ccc21 | 57.7%
Cn1cc(-c2cc(N)n3nc(-c4c[nH]c5ccc(Br)cc45)cc3n2)c2cccnc21 | -72.6% (active)
COc1ccc2c3nc4cc(C)c(C)cc4nc3n(CCN(C)C)c2c1 | -12.8% (active)
O=C(CSc1nnc(-c2c[nH]c3ccccc23)n1-c1ccccc1)c1ccc(Br)cc1 | 48.6%
OCc1[nH]nc2cc(Nc3ncc4ccc(Br)c(OC5CCC(O)CC5)c4n3)ccc12 (centres undefined) | 13.7%
Cc1cc(C)nc(NS(=O)(=O)c2ccc(N/C(N)=N/c3nccc(-c4ccccc4)n3)cc2)n1 | 52.9%
N#Cc1c(NC(=O)c2ccc(C(O)(C(F)(F)F)C(F)(F)F)cc2)sc2c1CCC(=O)C2 | -38.9% (active)
N#Cc1ccc(-c2nn(-c3ccc(C(=O)O)cc3)cc2CNc2cc(Cl)cc(C(F)(F)F)c2)cc1 | 55.2%
